High-throughput results from PubChem BioAssay.
BLM inh = Bloom syndrome helicase (human) inhibition | recombinant BLM DNA unwinding, fluorescence dequenching | Potency, µM (doses to about 56.1 µM), usual class: inhibitors | hit rate 0.2% among 350,000; note: nearly all actives have a fitted effect of over 35% in size
RECQ1 inh = inhibitors of human RECQ1 DNA helicase; P46063; RECQ1 DNA unwinding, red fluorescence kinetic read; Potency, µM (titrated, usually from 57.3 µM), hits mostly inhibitors; hit rate 0.54% among 240,000; note: nearly all actives have a fitted effect of over 30% in size
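50 nM RECQ1T1 preincubated 15 min with compound in Tris pH 8.0 buffer with MgCl2, DTT, Tween-20 and 2.5 ug/ml poly(dI-dC); started with 200 nM TAMRA/BHQ-2 forked duplex and 2 mM ATP. Unwinding read as fluorescence (525/598 nm), two reads 2 h apart.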
APE1 inh = inhibitors of human APE1 endonuclease; Potency, µM (highest dose often 65.8 µM), actives largely listed as inhibitors; hit rate 0.35% among 350,000; P27695; recombinant APE1, TAMRA/BHQ-2 abasic DNA cleavage fluorescence; note: nearly all actives have a fitted effect of over 55% in size
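Substrate: short duplex with […] THF abasic site, 5'-TAMRA and 3'-BHQ-2, 50 nM final. APE1 at 0.75 nM, preincubated 15 min RT with compound. Fluorescence increase from first to third read measured activity.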
L3MBTL1 block = L3MBTL1 (human) inhibition. Potency, µM (series often up to 57.1 µM), actives largely listed as inhibitors. Q9Y468. hit rate 0.66% among 230,000. AID 485360. AlphaScreen L3MBTL1–H3K9me1 peptide binding; note: nearly all actives have a fitted effect of over 60% in size
Target sequence (Q9Y468 whole entry, looked up): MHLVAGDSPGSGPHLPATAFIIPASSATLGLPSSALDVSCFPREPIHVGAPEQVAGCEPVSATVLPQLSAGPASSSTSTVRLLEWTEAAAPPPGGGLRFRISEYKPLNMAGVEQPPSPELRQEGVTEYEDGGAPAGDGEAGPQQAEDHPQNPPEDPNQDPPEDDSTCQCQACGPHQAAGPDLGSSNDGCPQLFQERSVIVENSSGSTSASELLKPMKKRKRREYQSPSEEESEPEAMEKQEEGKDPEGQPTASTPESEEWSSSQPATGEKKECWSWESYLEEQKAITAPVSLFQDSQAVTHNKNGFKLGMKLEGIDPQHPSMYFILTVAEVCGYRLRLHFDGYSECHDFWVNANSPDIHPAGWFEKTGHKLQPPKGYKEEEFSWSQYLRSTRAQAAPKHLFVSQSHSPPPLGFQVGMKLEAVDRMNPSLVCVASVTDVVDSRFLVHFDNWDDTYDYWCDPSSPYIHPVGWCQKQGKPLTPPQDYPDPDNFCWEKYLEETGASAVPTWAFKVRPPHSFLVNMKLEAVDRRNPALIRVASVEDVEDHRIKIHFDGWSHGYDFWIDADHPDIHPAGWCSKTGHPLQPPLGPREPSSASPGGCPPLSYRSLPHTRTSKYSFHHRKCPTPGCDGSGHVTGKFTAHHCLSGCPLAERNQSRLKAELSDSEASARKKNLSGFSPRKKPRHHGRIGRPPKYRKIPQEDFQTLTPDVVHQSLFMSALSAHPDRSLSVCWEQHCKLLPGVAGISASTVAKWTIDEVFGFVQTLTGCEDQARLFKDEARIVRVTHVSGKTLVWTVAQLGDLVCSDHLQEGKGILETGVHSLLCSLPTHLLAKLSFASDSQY
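L3MBTL1 50 nM + b-AHA-H3(1-15)K9me1 75 nM, 30 min RT; compound added, 30 min RT; streptavidin donor/Ni-chelate acceptor beads 10 ug/mL each final, 30 min RT dark; AlphaScreen read.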
TDP1 block = TDP1 (human) enzyme inhibition | Q9NUW8 | recombinant TDP1, AlphaScreen DNA substrate cleavage | Potency, µM (titrated, usually from 130 µM), hits mostly inhibitors | hit rate 0.28% among 350,000 | AID 485290; note: nearly all actives have a fitted effect of over 40% in size
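Tdp1 1 nM final; 15 min RT w/ cpd; substrate 15 nM, 5 min; beads 10 ug/ml, 10 min; AlphaScreen read. Neg ctrl: no enzyme.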
KDM4E inh = blocks human JMJD2E demethylase activity; B2RXH2; JMJD2E catalytic domain, FDH-coupled NADH fluorescence (FDH is formaldehyde dehydrogenase); Potency, µM (series often up to 57.1 µM), usual class: inhibitors; hit rate 1.6% among 230,000; AID 2147; active = well fitted inhibition curve with a large enough effect, not every such curve was filed as active; inconclusive = small, poorly fitted or top-dose-only effect, or another doubt; inactive = no such curve, though single readings can be large or run the other way; note: nearly all actives have a fitted effect of over 50% in size
A number is an active result; - = inactive; ? = inconclusive; . = no result shown; ! = repeats disagree; [ ] = remark or other dose. The full list was thinned out, with hits kept by preference. Unless noted, calls come from the whole dose curve; as a rule, active = well fitted curve in the direction sought with a large enough effect; inconclusive = small, poorly fitted or top-dose-only effect, or another doubt; inactive = no such curve, though single readings can be large; an effect the other way counts as inactive or inconclusive.

SMILES | BLM inh | RECQ1 inh | APE1 inh | L3MBTL1 block | TDP1 block | KDM4E inh
C=CCN1C=C2C(=O)C(C)(OC(=O)c3cccs3)C(=O)C=C2C=C1CCCC(=O)OC (centres undefined) | -[12.4 µM] | -[11.5 µM] | -[12.4 µM] | . | -[21 µM] | 16µM!
CCN(CC)c1ccc2cc(C(=O)Nc3ccccn3)c(=O)oc2c1 | - | - | - | - | - | 4.5µM
CC1(OC(=O)CCc2ccccc2)C(=O)C=C2C=C(c3ccc(C#N)cc3)N(c3ccccc3)C=C2C1=O (centres undefined) | -[12.4 µM] | -[11.5 µM] | -[12.4 µM] | . | -[12.3 µM] | 11.2µM
CNc1ccc(Br)cc(C(=O)/C=C/c2ccc(Cl)cc2Cl)c1=O | - | - | - | - | - | ?
C/C(=N/Nc1ccc(C(=O)O)cc1)c1ccc(O)c(O)c1O | - | - | ? | 14µM | ? | 8.9µM
O=C1[O][Bi][O]c2ccccc21 | - | . | . | . | 35µM | .
CC(C)(C)OC(=O)Cc1nnc(-c2cc3ccccc3[nH]2)s1 | . | . | . | . | - | .
O=C(Nc1cccc(N2C(=O)C3C4C=CC(C4)C3C2=O)c1)c1cccs1 (centres undefined) | - | - | - | - | - | -
O=C1NN(c2ccc(Cl)cc2)C(=O)/C1=C\c1ccc(-c2cccc(C(=O)O)c2)o1 | - | ? | 7.9µM | . | . | -
CCn1c(SCC(=O)Nc2nc(C)cs2)nnc1-c1ccoc1C | - | - | - | . | - | -
Cc1ccc(C)c(NC(=O)C(=O)NCCc2csc3nc(-c4ccccc4C)nn23)c1 | - | . | . | . | - | .
CCOC(=O)C(C(C)=O)c1c(Br)c(O)c(O)c2c(C(=O)c3ccc(C)cc3)coc12 (centres undefined) | - | ? | - | - | - | 25µM
COc1ccc(Cn2c(=O)c3oc4ccccc4c3n(CC(=O)Nc3c(C)cccc3C)c2=O)cc1 | - | . | . | . | - | .
OCCN1CCN(C(c2cccs2)c2ccc3cccnc3c2O)CC1 (centres undefined) | - | - | - | - | 7.1µM | 8.9µM
COc1ccc2c(c1)C(=O)[C@H](OC(=O)NCCc1ccc(OC)c(OC)c1)[C@@H](c1ccc(OC)c(Br)c1)O2 | - | - | - | . | - | -
C/C(=N\NC(=O)c1ccccc1O)c1ccc(NC(=O)Cc2ccccc2)cc1 | - | . | - | . | 56µM | .
CC1(NC(=O)CC[N+](C)(C)CCO)CS(=O)(=O)CC1S(=O)(=O)[O-] (centres undefined) | - | - | - | 13µM | - | -
O=C1NN(c2ccccc2)C(=O)/C1=C\c1ccc(-c2cc([N+](=O)[O-])ccc2O)o1 | - | 28µM | - | ? | - | ?
O=[N+]([O-])c1cccc(-c2nnc3cccc(Cl)n23)c1 | - | . | - | . | . | .
Cc1ccc2c(c1)C1CC(C)(O2)N(c2cccc(C(=O)NC3CCN(Cc4ccccc4)CC3)c2)C(=O)N1 (centres undefined) | - | . | 24µM | . | - | .
Oc1c(Cl)cc(CN2CCOCC2)c2cccnc12 | . | . | - | ? | - | .
Cc1ccc2[nH]c(=O)c(C(c3nnnn3C(C)(C)C)N(Cc3ccco3)CC3CCCO3)cc2c1 (centres undefined) | - | - | - | - | - | ?
Cc1cccc(OC2=NS(=O)(=O)c3ccccc32)c1 | . | . | . | . | - | .
COC(=O)CCC(=O)OC1(C)C(=O)C=C2C=C(C3CC3)N(C3CCCCC3)C=C2C1=O (centres undefined) | -[12.4 µM] | -[11.5 µM] | -[12.4 µM] | . | -[21 µM] | 15.8µM!
Cc1cccc(NC(=O)c2cnn3c2NC(=C2CC2)C=C3C(F)F)n1 | . | . | - | . | . | .
SMILES | BLM inh | RECQ1 inh | APE1 inh | L3MBTL1 block | TDP1 block | KDM4E inh
Cc1cc(N2C(=O)C3C4C=CC(C4)C3C2=O)ccc1NC(=O)c1cccs1 (centres undefined) | - | - | ? | ? | 13µM | -
COc1cc(OC)c(OC)cc1/C=N/Nc1ncnc2c1[nH]c1ccccc12 | 22µM | - | - | - | - | ?
CC(C)(C)c1ccc(C(=O)Nc2ccc(C=C(C#N)C#N)cc2)cc1 | - | - | - | - | - | 11.2µM
COc1ccc(OC)c2sc(N(CCCN(C)C)C(=O)c3ccc(S(=O)(=O)N4CCc5ccccc5C4)cc3)nc12 | . | . | 30µM | - | - | .
O=C(CN1CCN(C(=O)c2ccco2)CC1)Nc1c2c(nc3c1CCC3)CCCC2 | - | - | - | - | 89µM | -
COc1cc(/C=N/NC(=O)COc2c(C)cc([N+](=O)[O-])cc2C)ccc1OC(=O)c1ccccc1Br | - | - | - | - | - | -
CCC(=Nc1ccccc1OC)C1=C(O)CC(c2ccccc2)CC1=O (centres undefined) | - | - | ? | . | - | -
O=C(O)CCCCCN1C(=O)/C(=C/c2ccncc2)SC1=S | - | - | - | - | - | 22µM
COc1cc(Br)c(Br)cc1N | - | - | - | 3.5µM | - | -
